# Assay results: PubChem BioAssay (EPA / NIEHS)
# Records with an inconclusive call do not appear. Activity calls are given as the source filed them. How the source made its calls: active means hit-call score of the fitted dose curve at least 0.9, where 1 is the maximum; inconclusive means response in the unintended direction; inactive means score below 0.9.
# Test system: not listed separately
# Assay: NVS_IC_rCaDHPRCh_L: NovaScreen (NVS) Ion Channel Assay for rat Calcium Channel, Type L, Dihydropyridine Site (CaDHPRCh_L) (AID 2283320)
# Method: NVS_IC_rCaDHPRCh_L is a biochemical, single-readout assay that uses extracted gene-proteins from Rat cortical membranes in a tissue-based cell-free assay. Measurements were taken 1 hour after chemical dosing in a 48-well plate.NVS_IC_rCaDHPRCh_L is one of one assay component(s) measured or calculated from the NVS_IC_rCaDHPRCh_L assay. It is designed to make measurements of radioligand binding, a form of binding reporter, as detected with scintillation counting signals by Filter-based radiodetection technology.Data from the assay component NVS_IC_rCaDHPRCh_L was analyzed into 1 assay endpoint. This assay endpoint, NVS_IC_rCaDHPRCh_L, was analyzed in the positive analysis fitting direction relative to DMSO as the negative control and baseline of activity. Using a type of binding reporter, loss-of-signal activity can be used to understand changes in the binding as they relate to the gene Cacna1a. Furthermore, this assay endpoint can be referred to as a primary readout, because the performed assay has only produced 1 assay endpoint. To generalize the intended target to other relatable targets, this assay endpoint is annotated to the ion channel intended target family, where the subfamily is calcium channel.
# Binding assays used specific radioligands (tritiated, iodinated) with non-radioactive competitive displacement ligands in agonist or antagonist protocols (as indicated) and various reference compounds and inhibitors to titrate specific binding to receptors and transporters. Most enzyme assays (CYPs, kinases, phosphatases, proteases, HDACs) used recombinant protein and specific substrates (fluorescence mostly, some colorimetric and radioactive) and inhibitors, followed by a biochemical separation of substrate and product. All assays for the biochemical HTS were initially run in duplicate at a single concentration (10 uM for CYP450 assays and 25 uM for all others). Assay-chemical combinations meeting a pre-defined threshold (e.g., 30% inhibition and other criteria defined below) were then run in singleton concentration-response format with maximum concentration of 20 uM for CYPs and 50 uM for all others. Each assay was run with positive and negative controls, and concurrent controls on every plate. The follow-up (secondary) screen tested active chemical-pairs in concentration series, as well as a few additional assays not tested in the primary screen, some selected negative inactives, and several cases re-run in the concentration series for confirmatory purposes.
SMILES,AC50,outcome
Nc1nc(N)c2nc(CNc3ccc(C(=O)N[C@@H](CCC(=O)O)C(=O)O)cc3)cnc2n1,25 µM (active),
FC(F)(F)C(F)(F)C(F)(F)C(F)(F)C(F)(F)C(F)(F)CCI,,inactive
COc1cc(-c2nc(NC(=O)c3cc4cc(C)cc(C)c4n3CC(=O)O)sc2CCC2CCCCC2)c(OC)cc1Cl,6.08 µM (active),

# Molecular target: Sodium channel protein type 1 subunit alpha (Rattus norvegicus) (UniProt P04774)
# Assay: NVS_IC_rNaCh_site2: NovaScreen (NVS) Ion Channel Assay for rat Sodium Channel, Site 2 (NaCh) (AID 2283322);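 further: hit means loss of radioligand binding signal relative to DMSO so AC50 marks displacement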
# In short: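 Initial duplicate single-point testing at 25 uM, followed by concentration-response runs for actives. Binding of radioligand to rat forebrain membranes quantified after 1 h via filter-based radiodetection.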
SMILES,outcome,AC50
Cc1c(C(=O)O)c(O)cc2c1C(=O)c1c(O)c([C@@H]3O[C@H](CO)[C@@H](O)[C@H](O)[C@H]3O)c(O)c(O)c1C2=O,inactive,
CCOC(=O)CCC(=O)OCC,inactive,
COc1cc(-c2nc(NC(=O)c3cc4cc(C)cc(C)c4n3CC(=O)O)sc2CCC2CCCCC2)c(OC)cc1Cl,,9.13 µM (active)

# Molecular target: rat Glutamate, AMPA Site (AMPA), Gria1 (gene 50592) (UniProt P19490)
# Sequence (P19490 whole entry, looked up): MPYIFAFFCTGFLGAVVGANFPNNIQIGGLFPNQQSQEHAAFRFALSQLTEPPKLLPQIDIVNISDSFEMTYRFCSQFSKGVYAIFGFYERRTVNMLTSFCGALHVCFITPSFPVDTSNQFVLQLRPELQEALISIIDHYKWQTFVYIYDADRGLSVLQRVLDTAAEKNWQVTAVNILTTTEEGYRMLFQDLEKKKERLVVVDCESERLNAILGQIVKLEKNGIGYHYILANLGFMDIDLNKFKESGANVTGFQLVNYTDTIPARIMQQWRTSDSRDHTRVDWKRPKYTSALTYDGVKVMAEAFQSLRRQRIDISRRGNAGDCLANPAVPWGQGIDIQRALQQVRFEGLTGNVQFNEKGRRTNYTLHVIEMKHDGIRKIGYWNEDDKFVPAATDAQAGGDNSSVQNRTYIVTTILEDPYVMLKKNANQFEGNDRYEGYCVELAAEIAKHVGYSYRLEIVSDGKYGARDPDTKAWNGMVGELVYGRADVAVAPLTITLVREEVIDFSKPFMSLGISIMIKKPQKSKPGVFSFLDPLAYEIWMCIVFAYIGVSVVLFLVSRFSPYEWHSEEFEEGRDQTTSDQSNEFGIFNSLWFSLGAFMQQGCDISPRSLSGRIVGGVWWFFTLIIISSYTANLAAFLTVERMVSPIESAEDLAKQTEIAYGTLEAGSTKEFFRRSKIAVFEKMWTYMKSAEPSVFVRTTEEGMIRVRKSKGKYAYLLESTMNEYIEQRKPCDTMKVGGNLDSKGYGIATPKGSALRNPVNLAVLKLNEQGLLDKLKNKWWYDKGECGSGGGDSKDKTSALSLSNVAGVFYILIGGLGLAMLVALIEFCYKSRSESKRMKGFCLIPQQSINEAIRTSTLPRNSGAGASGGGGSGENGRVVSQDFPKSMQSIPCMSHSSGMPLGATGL
# Assay: NVS_LGIC_rAMPA: NovaScreen (NVS) Ligand-Gated Ion Channel Assay for rat Glutamate, AMPA Site (AMPA) (AID 2283324)
# In short: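 Screening at 25 uM in duplicate preceded concentration series reaching 50 uM for qualifying compounds. Radioligand displacement on rat forebrain membranes, 1 h, filter-based scintillation readout; reduced binding relative to DMSO.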
SMILES,AC50,outcome
Nc1nc(N)c2nc(CNc3ccc(C(=O)N[C@@H](CCC(=O)O)C(=O)O)cc3)cnc2n1,23.2 µM (active),
CCCCCCCC=O,,inactive
Cc1cc(NC(=O)C(=O)O)cc(C)c1Oc1ccc(O)c2c1CCC2,,inactive
CCOc1ccc2c(c1)C(C)=CC(C)(C)N2,,inactive

# Molecular target: human Serotonin, 5-Hydroxytryptamine Receptor 3 (5HT3), HTR3A (gene 3359) (UniProt P46098)
# Sequence (P46098 whole entry, looked up): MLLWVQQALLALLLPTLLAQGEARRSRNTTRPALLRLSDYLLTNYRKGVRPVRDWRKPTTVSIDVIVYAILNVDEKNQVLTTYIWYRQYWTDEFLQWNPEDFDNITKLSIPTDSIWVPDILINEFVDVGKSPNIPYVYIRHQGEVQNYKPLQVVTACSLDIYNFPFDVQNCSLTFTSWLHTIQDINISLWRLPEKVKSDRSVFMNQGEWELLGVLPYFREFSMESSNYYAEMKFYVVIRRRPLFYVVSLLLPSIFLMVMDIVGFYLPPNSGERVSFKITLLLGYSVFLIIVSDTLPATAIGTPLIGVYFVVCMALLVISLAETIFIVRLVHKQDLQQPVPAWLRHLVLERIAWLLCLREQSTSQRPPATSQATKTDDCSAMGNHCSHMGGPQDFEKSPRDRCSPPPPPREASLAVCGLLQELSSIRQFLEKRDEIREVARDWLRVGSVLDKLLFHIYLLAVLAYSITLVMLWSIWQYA
# Assay: NVS_LGIC_h5HT3: NovaScreen (NVS) Ligand-Gated Ion Channel Assay for human Serotonin, 5-Hydroxytryptamine Receptor 3 (5HT3) (AID 2283325)
# In short: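 Initially tested at 25 uM in duplicate, then up to 50 uM in concentration-response for actives, compounds competed with a radioligand for HEK293-derived human 5-HT3 receptor. Bound counts were measured by filtration and scintillation at 1 h; loss of signal versus DMSO.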
SMILES,outcome,AC50
CCCCCCCCCCCCCCCC,inactive,
COc1cc(C=O)ccc1O,,15 µM (active)
O=C(OCCCCCOC(=O)c1ccccc1)c1ccccc1,,0.0428 µM (active)
CCCCCCCCCCCC(=O)OC,inactive,
CCOc1ccc2c(c1)C(C)=CC(C)(C)N2,inactive,
NCC1(Cc2noc(=O)[nH]2)CCCCC1,inactive,
Cc1ccc(Cl)cc1,,7.56 µM (active)

# Molecular target: human Peripheral-type Benzodiazepine Receptor (PBR), TSPO (gene 706) (UniProt P30536)
# Sequence (P30536 whole entry, looked up): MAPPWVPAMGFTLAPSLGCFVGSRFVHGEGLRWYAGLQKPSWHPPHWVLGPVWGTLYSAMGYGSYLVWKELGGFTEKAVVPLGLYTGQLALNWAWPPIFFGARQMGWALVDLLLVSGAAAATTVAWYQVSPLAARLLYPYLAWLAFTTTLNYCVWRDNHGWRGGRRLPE
# Assay: NVS_MP_hPBR: NovaScreen (NVS) Membrane Protein Assay for human Peripheral-type Benzodiazepine Receptor (PBR) (AID 2283331);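 further: hits reduce radioligand binding relative to DMSO baseline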
# In short: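 Using human colon-derived membranes, this one-endpoint binding test reads radioligand loss by scintillation after 1 h. Screening started at 25 uM in duplicate, with positive and negative controls on every plate, and actives moved to dose series.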
SMILES,AC50,outcome
CC=Cc1ccc(O)c(OC)c1,17.2 µM (active),
C=CCOC(=O)c1ccccc1C(=O)OCC=C,25 µM (active),
Nc1ccc2c(c1)C(=O)c1ccccc1C2=O,,inactive
Cc1ccc(C(C)C)c(O)c1,18.3 µM (active),
